Among all 5,500 compounds or so, about 2,000 (36%) were called active. Inconclusive results (about 18%) are left out. Some of the results follow. Values without a mark were called inactive. Cut-off read from the data, not from the text of the source: active = normalized growth mostly below about 0.91 (no sharp cut-off); inconclusive = no clear call, values can overlap the other calls; inactive = mostly above about 0.92.
Experiment: chemical genetic growth profiling, strain panel (AID 1159580);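 note: tested at 20 µM; growth read once vehicle control cultures reached saturation at 30 °C; 1 = growth at the plate median or of vehicle wells; lower values mean less growth of the strain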
Conditions: growth OD
[1] = S. cerevisiae deletion strains, locus YAL013W, strain DEP1, active compounds read low
[2] = S. cerevisiae deletion strains, locus YBR229C, strain ROT2, active compounds read low
[3] = S. cerevisiae deletion strains, locus YDL101C, strain DUN1, active compounds read low
[4] = S. cerevisiae deletion strains, locus YDL134C, strain PPH21, active compounds read low
[5] = S. cerevisiae deletion strains, locus YDR150W, strain NUM1, active compounds read low
[6] = S. cerevisiae deletion strains, locus YEL061C, strain CIN8, active compounds read low
[7] = S. cerevisiae deletion strains, locus YGR078C, strain PAC10, active compounds read low
[8] = S. cerevisiae deletion strains, locus YHR030C, strain SLT2, active compounds read low
[9] = S. cerevisiae deletion strains, locus YHR087W, strain rtc3, active compounds read low
[10] = S. cerevisiae deletion strains, locus YJR043C, strain POL32, active compounds read low
[11] = S. cerevisiae deletion strains, locus YJR075W, strain HOC1, active compounds read low
[12] = S. cerevisiae deletion strains, locus YKL190W, strain CNB1, active compounds read low
[13] = S. cerevisiae deletion strains, locus YLR039C, strain RIC1, active compounds read low
[14] = S. cerevisiae deletion strains, locus YLR058C, strain SHM2 (second series), active compounds read low
[15] = S. cerevisiae deletion strains, locus YLR085C, strain ARP6, active compounds read low
[16] = S. cerevisiae deletion strains, locus YLR262C, strain YPT6, active compounds read low
[17] = S. cerevisiae deletion strains, locus YML094W, strain GIM5, active compounds read low
[18] = S. cerevisiae deletion strains, locus YMR219W, strain ESC1, active compounds read low
[19] = S. cerevisiae deletion strains, locus YMR263W, strain SAP30, active compounds read low
[20] = S. cerevisiae deletion strains, locus YNL153C, strain GIM3, active compounds read low
[21] = S. cerevisiae deletion strains, locus YNL298W, strain CLA4 (second series), active compounds read low
[22] = S. cerevisiae deletion strains, locus YNL322C, strain KRE1, active compounds read low
[23] = S. cerevisiae deletion strains, locus YNR030W, strain Alg12, active compounds read low
[24] = S. cerevisiae deletion strains, locus YPL055C, strain LGE1, active compounds read low
[25] = S. cerevisiae deletion strains, locus YPL241C, strain CIN2, active compounds read low
[26] = S. cerevisiae deletion strains, locus YPR135W, strain CTF4, active compounds read low
[27] = S. cerevisiae deletion strains, locus YCL061C, strain MRC1, active compounds read low
[28] = S. cerevisiae deletion strains, locus YGR229C, strain SMI1, active compounds read low
[29] = S. cerevisiae deletion strains, locus YMR307W, strain GAS1, active compounds read low
[30] = S. cerevisiae deletion strains, locus YNL128W, strain TEP1, active compounds read low
[31] = S. cerevisiae deletion strains, locus YAL040C, strain CLN3, active compounds read low
[32] = S. cerevisiae deletion strains, locus YCL061C, strain MRC1 (second series), active compounds read low
[33] = S. cerevisiae deletion strains, locus YDR363W, strain ESC2, active compounds read low
[34] = S. cerevisiae deletion strains, locus YER002W, strain NOP16, active compounds read low
[35] = S. cerevisiae deletion strains, locus YNL175C, strain NOP13, active compounds read low
[36] = S. cerevisiae deletion strains, locus YNL197C, strain WHI3, active compounds read low
[37] = S. cerevisiae deletion strains, locus YNL224C, strain SQS1, active compounds read low
[38] = S. cerevisiae deletion strains, locus YOR083W, strain WHI5 (second series), active compounds read low

`O=[N+]([O-])c1cc(C(F)(F)F)ccc1NCCCn1ccnc1` showed a normalized growth [1] of 1.01, a normalized growth [2] of 1.01 and a normalized growth [3] of 1.06. It also gave a normalized growth [4] of 0.976, a normalized growth [5] of 1.04 and a normalized growth [6] of 0.988. The normalized growth [7] was 1.03, the normalized growth [8] was 1.1 and the normalized growth [9] was 0.965. It also gave a normalized growth [10] of 1.04, a normalized growth [11] of 1.04 and a normalized growth [12] of 0.994. For the same molecule, the normalized growth [13] was 1.08, the normalized growth [14] was 1 and the normalized growth [15] was 1.03. For the same molecule, the normalized growth [16] was 1, the normalized growth [17] was 1.01 and the normalized growth [18] was 0.991. It also gave a normalized growth [19] of 1.03, a normalized growth [20] of 1.04 and a normalized growth [21] of 1.01. For the same molecule, the normalized growth [22] was 0.98, the normalized growth [23] was 1.01 and the normalized growth [24] was 0.991. It also gave a normalized growth [25] of 1.03 and a normalized growth [26] of 1.07.

For `CC(O)CNc1ccc(C(F)(F)F)cc1[N+](=O)[O-]` (stereo unspecified), the normalized growth [1] was 1.01, the normalized growth [2] was 1.01 and the normalized growth [27] was 1.03. For the same molecule, the normalized growth [3] was 1.03, the normalized growth [5] was 1.04 and the normalized growth [6] was 0.997. The normalized growth [7] was 1.02, the normalized growth [28] was 0.993 and the normalized growth [8] was 0.987. The normalized growth [9] was 1, the normalized growth [10] was 1.02 and the normalized growth [11] was 1.04. The normalized growth [12] was 1.02, the normalized growth [13] was 1.08 and the normalized growth [14] was 0.998. It also gave a normalized growth [15] of 0.989, a normalized growth [16] of 0.985 and a normalized growth [17] of 0.947. For the same molecule, the normalized growth [18] was 1, the normalized growth [19] was 1.02 and the normalized growth [29] was 1.03. The normalized growth [30] was 1.02, the normalized growth [20] was 0.998 and the normalized growth [21] was 1.05. The normalized growth [22] was 1, the normalized growth [23] was 0.999 and the normalized growth [24] was 0.966. For the same molecule, the normalized growth [25] was 1.01 and the normalized growth [26] was 1.01.

For `Cc1cc(C)c(C(=O)NCCNc2ccc(C(F)(F)F)cc2[N+](=O)[O-])c(C)c1`, the normalized growth [1] was 0.97, the normalized growth [2] was 0.951 and the normalized growth [27] was 0.966. It also gave a normalized growth [3] of 0.98, a normalized growth [4] of 0.971 and a normalized growth [5] of 0.9. The normalized growth [6] was 0.862 (active), the normalized growth [7] was 0.953 and the normalized growth [28] was 1. The normalized growth [8] was 0.259 (active), the normalized growth [9] was 0.89 (active) and the normalized growth (S. cerevisiae deletion strains, locus YJL187C, strain SWE1, active compounds read low) was 0.978. For the same molecule, the normalized growth [10] was 0.968, the normalized growth [11] was 0.895 and the normalized growth [12] was 0.794 (active). The normalized growth [13] was 0.473 (active), the normalized growth [14] was 0.996 and the normalized growth [15] was 0.331 (active). For the same molecule, the normalized growth [16] was 0.58 (active), the normalized growth [17] was 0.817 (active) and the normalized growth [18] was 0.98. The normalized growth [19] was 0.96, the normalized growth [30] was 0.957 and the normalized growth [20] was 0.964. For the same molecule, the normalized growth [21] was 0.785 (active), the normalized growth [22] was 0.986 and the normalized growth [23] was 0.652 (active). For the same molecule, the normalized growth [24] was 0.687 (active), the normalized growth [25] was 0.846 (active) and the normalized growth [26] was 0.55 (active). The normalized growth (S. cerevisiae strains, strain wild type, active compounds read low) was 0.916.

Work on `CCOC(=O)c1ncn2c1[C@@H]1CCCN1C(=O)c1cc(OC)ccc1-2` yielded a normalized growth [31] of 0.938, a normalized growth [32] of 1.01 and a normalized growth [33] of 1. It also gave a normalized growth [34] of 1.01, a normalized growth [28] of 1.05 and a normalized growth [29] of 0.981. The normalized growth [35] was 1.04, the normalized growth [36] was 1.03 and the normalized growth [37] was 1.01. It also gave a normalized growth [22] of 1.02, a normalized growth [38] of 1.04 and a normalized growth [24] of 1.05. The normalized growth [25] was 1.01.

Work on `CCCN(CCC)[C@@H]1CCc2cccc(O)c2C1` yielded a normalized growth [31] of 1.04, a normalized growth [32] of 0.995 and a normalized growth [5] of 0.989. It also gave a normalized growth [33] of 0.997, a normalized growth [34] of 0.977 and a normalized growth [7] of 0.981. It also gave a normalized growth [28] of 1.07, a normalized growth [11] of 1.02 and a normalized growth [19] of 1. It also gave a normalized growth [29] of 1.03, a normalized growth [20] of 0.953 and a normalized growth [35] of 0.998. For the same molecule, the normalized growth [36] was 0.974, the normalized growth [37] was 1 and the normalized growth [38] was 1.01. The normalized growth [24] was 1.01 and the normalized growth [25] was 1.

Source: PubChem BioAssay AID1159580 (chemical genetic matrix, 2015)
